For 14 molecules, growth inhibition results are on record in PubChem BioAssay (NCI).

The panel holds about 79,000 compounds, 15% with a hit somewhere; the sample as a whole holds those more often. Values without a mark were called inactive. Activity calls are given as the source filed them. No stated cut-off is given here; in the data, active means growth inhibition above about 70%; inactive means the rest.

A short description of this experiment: NCI Yeast Anticancer Drug Screen. Data for the mec2-1 strain (AID 157). Particulars: S. cerevisiae mec2-1 strain, stronger effect = higher value. As for the experimental part:
Growth inhibition of yeast strains with defined genetic alterations is measured as a screen for potential anti-cancer activity. Selected strains with alterations in DNA damage repair or cell cycle control were exposed to compounds and growth inhibition was measured relative to vehicle treated controls. The strain used in this assay is mec2-1

The mark [1] stands for this setting: at 5.0 µM (retest, dose inferred, filed as 0.5).
Setting [2] is: at 50.0 µM (retest, dose inferred, filed as 5.0).

On to `CN1CCCN(C)C1c1cc([N+](=O)[O-])ccc1O`, for which the growth inhibition is 3% under setting [1], 92% (active) under setting [2] and 98.2% (active) (at 50.0 µM).
In the case of `CC(c1ccccc1)n1c2ccccc2c2c(N)ncnc21` (configuration not stated), the growth inhibition by setting is: under setting [1], -11%; under setting [2], 100% (active); (at 50.0 µM) 86.8% (active).
The corresponding values for `CCC[CH2][Sn]([CH2]CCC)([O]C(=O)c1cc(F)ccc1F)[O][Sn]([CH2]CCC)([CH2]CCC)[O]C(=O)c1cc(F)ccc1F` are 87% (active), 97% (active) and 69.3%.
The corresponding values for `CN(C)C=Nc1ccc2nonc2c1` are -15%, -7% and -3.55%.
For the molecule `CCOC(=O)c1c(N2CCCC2)nsc1Nc1ccc(F)cc1`, the growth inhibition by setting is: under setting [1], -1%; under setting [2], 93% (active); (at 50.0 µM) 87.2% (active).
The corresponding values for `C[C@]12CC[C@H](O)C[C@@H]1CC[C@@H]1[C@@H]2CC[C@]2(C)[C@@H](c3cc(C(F)(F)F)n[nH]3)CC[C@@H]12` are 3%, 86% (active) and 61.6%.
With `O=C1/C(=C\c2ccccc2)CN(C(=O)CCN2CCCCC2)C/C1=C/c1ccccc1`, the growth inhibition was 22% under setting [1], 57% under setting [2] and 92.8% (active) (at 50.0 µM).
The matching figures for `NC(Cc1ccccc1)c1ccc2cccc3c2c1CC3` (configuration not stated): -5%, 8% and 33.8%.
For the molecule `O=C(N/C(=C\c1cccc([N+](=O)[O-])c1)c1nc2ccccc2s1)c1ccccc1`, the growth inhibition runs as follows: under setting [1], 29%; under setting [2], 98% (active); (at 50.0 µM) 98.6% (active).
The corresponding values for `Nc1ccc(C(=O)N/N=C\c2cccc3ccccc23)cc1` are -3%, 13% and 60.6%.
The matching figures for `O=C1NC(O)c2cccc(Cl)c2O1` (configuration not stated): 22%, 99% (active) and 92.2% (active).
The matching figures for `CC(=O)N(C(C)=O)C1=C2c3ccccc3N(S(=O)(=O)c3ccccc3)C2n2c(=O)n(-c3ccccc3)c(=O)n2C1` (configuration not stated): -5%, 46% and 46.8%.
With `Cc1cc(C(=O)O)c(C)c2c1sc1ccccc12`, the growth inhibition was 3% under setting [1], 79% (active) under setting [2] and 27.2% (at 50.0 µM).
The corresponding values for `Cc1nn(C(=O)c2ccccc2O)c2c1C(c1ccc3ccccc3c1O)SC(N)=N2` (configuration not stated) are 0%, 95% (active) and 92.5% (active).
